The structures appear in SMILES notation. Where “and” joins values, the source holds several entries; their conditions need not be identical. Equal entries are not always repeated. Inconclusive results are not listed. Calls of active or inactive are those of the source. Unless noted, calls follow the shape of the dose curve; as a rule, active = well fitted curve in the direction sought with a large enough effect in the repeat runs; inconclusive = weak or mixed curves; inactive = no such curve, though single readings can be large; an effect the other way counts as inactive or inconclusive.

Test [1] in a line: qHTS assay to identify small molecule agonists of the vitamin D receptor (VDR) signaling pathway - cell viability counter screen (AID 743224). Also: series mostly up to about 63 µM; nearly all actives have a fitted effect of over 50% in size. The method, boiled down:
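Here cell health was gauged by luminescent ATP detection (CellTiter-Glo, 30 min RT) in VDR-bla cells that had been incubated with test compounds for 16 h at 37C and 5% CO2.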
For orientation: Quantitative high-throughput screening tests each substance at several concentrations.

The nature of test [2]: qHTS assay to identify small molecule antagonists of the vitamin D receptor (VDR) signaling pathway - cell viability counter screen (AID 743225). Also: nearly all actives have a fitted effect of over 50% in size. The method in brief:
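VDR-UAS-bla HEK 293T cells were plated and incubated 4 h at 37C, then dosed with compound plus 3 nM (final) 1-alpha,25-dihydroxyvitamin D3 for 16 h. After the 2 h beta-lactamase read, viability in the same wells was read as CellTiter-Glo luminescence after 30 min at room temperature.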

The nature of test [3]: qHTS assay to identify small molecule agonists of the NFkB signaling pathway (AID 1159509; active = well fitted curve in the direction sought with a large enough effect in the signal ratio in the repeat runs, not every such curve was filed as active; the % refers to the signal ratio; also: series mostly up to about 61 µM). The method, boiled down: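 After overnight attachment, reporter cells received test compounds, DMSO or positive controls and were incubated 5 hr at 37 C. FRET substrate was then added for 1.5 hr at room temperature before dual-emission fluorescence reading.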
Test [4] in a line: qHTS assay to identify small molecule agonists of the NFkB signaling pathway - cell viability counter screen (AID 1159515; calls by dose curve; also: series mostly up to about 61 µM; nearly all actives have a fitted effect of over 55% in size). The method in brief:
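5 hr compound treatment of NFkB-bla ME-180 cells (2,000/well, seeded overnight beforehand), followed by reporter substrate for 1.5 hr. CellTiter-Glo added afterward; luminescence after 30 min RT.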

A short description of test [5]: qHTS assay to identify small molecule agonists of the endoplasmic reticulum stress response signaling pathway - cell viability counter screen (AID 1159517; calls by dose curve;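 also: HeLa cells carrying an ER stress response element beta-lactamase reporter; series mostly up to about 61 µM; nearly all actives have a fitted effect of over 50% in size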). The method in brief:
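Luminescence readout: CellTiter-Glo, 30 min RT, same wells as the ESRE-bla reporter read. HeLa ESRE-bla, 1,500 cells/well, o/n 37 C; cpd 5 hr 37 C/5% CO2.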

Test [6] can be described thus: qHTS assay to identify small molecule antagonists of the retinoid-related orphan receptor gamma (ROR-gamma) signaling pathway - cell viability counter screen (AID 1159520). Also: nearly all actives have a fitted effect of over 50% in size. The method, boiled down:
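Tet-on ROR gamma CHO cells (1,000/well) were plated 4 hr, given compounds in DMSO for 2 hr at 37 C, then induced with 1 uM final doxycycline for 16 hr. Viability was read as ATP by CellTiter-Glo luminescence after 30 min.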

Test [7] concerns the target Nuclear receptor ROR-gamma (Homo sapiens) (UniProt P51449). Put plainly: qHTS assay to identify small molecule antagonists of the retinoid-related orphan receptor gamma (ROR-gamma) signaling pathway (AID 1159521; also: nearly all actives have a fitted effect of over 50% in size; also: potency is read from the fitted curve at half-maximal effect). The method, boiled down: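 Tet-on ROR-gamma CHO cells with ROR response element-luciferase reporter; compounds added 2 hr before 1 uM doxycycline induction, then 16 hr at 37 C. Antagonism scored as decreased ONE-Glo luminescence.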

Test [8] is described as follows: qHTS assay to identify small molecule agonists of the AP-1 signaling pathway - cell viability counter screen (AID 1159525; calls by dose curve; also: nearly all actives have a fitted effect of over 55% in size). The method in brief:
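ME-180 AP-1-bla, 2500 cells/well, Opti-MEM + 0.5% dialyzed FBS; overnight 37 °C; cpd 15-pt titration, 5 h 37 °C; CellTiter-Glo 30 min RT; luminescence read; normalised to TOAB and DMSO controls.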

The nature of test [9]: qHTS assay to identify small molecule agonists of the AP-1 signaling pathway (AID 1159526; calls by dose curve; also: potency is read from the fitted curve at half-maximal effect).
The nature of test [10]: qHTS assay to identify small molecule antagonists of the retinoid acid receptor (RAR) signaling pathway - cell viability counter screen (AID 1159551). Also: nearly all actives have a fitted effect of over 35% in size. The method in brief:
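Seed C3RL4 cells; next day add compound, then retinol to 1 uM final; incubate 6 h at 37 C; add CellTiter-Glo; read luminescence after 30 min at RT.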

Test [11] can be described thus: qHTS assay to identify small molecule antagonists of the retinoic acid receptor (RAR) signaling pathway (AID 1159552; also: nearly all actives have a fitted effect of over 50% in size). The method, boiled down:
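Retinol signaling pathway inhibitors screened in C3RL4 RARE-luciferase reporter cells seeded overnight at 37 C, then compounds added with 1 uM (final) retinol as pathway substrate. After 6 hr at 37 C, luciferase luminescence read after 30 min at room temperature.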

A short description of test [12]: qHTS assay to identify small molecule agonists of the retinoic acid receptor (RAR) signaling pathway (AID 1159553). The method in brief: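 Activation of retinol signaling was monitored via a RARE luciferase reporter in C3RL4 cells. After 6 hr compound treatment at 37 C, detection reagent was added for 30 min at room temperature before luminescence reading.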
Test [13] in a line: qHTS assay to identify small molecule antagonists of the estrogen related receptor (ERR) signaling pathway - cell viability counter screen (AID 1224818).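 Also: series mostly up to about 46 µM; viability measured after 17.5 h of compound exposure.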 The method, boiled down: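 In the same ERR cell assay, compound-treated wells (17.5 h, 37 C) were multiplexed with a fluorogenic viability reagent, CellTiter-Fluor, read after 30 min to flag cytotoxic substances.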
Test [14] is described as follows: qHTS assay to identify small molecule antagonists of the estrogen related receptor signaling pathway with the pleiotropic PPARgamma coactivator (PGC) cell viability counter screen (AID 1224822; also: series mostly up to about 46 µM). The method in brief: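 Compounds in DMSO, with positive and negative controls, were applied to PGC/ERR cells (2,000/well) and left 17.5 h at 37 C before CellTiter-Fluor detection.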

Test [15] in a line: qHTS assay to identify small molecule agonists of the RXR signaling pathway - cell viability counter screen (AID 1159529). The method in brief:
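RXR-alpha-UAS-bla HEK 293T cells in medium with 2% charcoal-stripped FBS were pre-incubated 5 hr, then compound-treated 16 hr at 37 C. Viability was read by CellTiter-Glo luminescence in the same wells as the beta-lactamase assay, with tetraoctyl ammonium bromide as positive control.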

Test [16] can be described thus: qHTS assay to identify small molecule agonists of the endoplasmic reticulum stress response signaling pathway (AID 1159516; active = well fitted activation curve with a large enough effect in the signal ratio in the repeat runs, not every such curve was filed as active; the % refers to the signal ratio). The method, boiled down: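 Reporter HeLa cells (ESRE-beta-lactamase) underwent 5 hr compound incubation at 37 C and 5% CO2 in quantitative HTS format. Detection followed 2 hr of FRET substrate loading at room temperature.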
The target in test [17] is Retinoic acid receptor RXR-alpha (Homo sapiens) (UniProt P19793). Briefly: qHTS assay to identify small molecule agonists of the RXR signaling pathway (AID 1159527; calls by dose curve; also: nearly all actives have a fitted effect of over 35% in size). The method, boiled down: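 GeneBLAzer RXR-alpha-UAS-bla HEK 293T cells in 2% charcoal-stripped FBS medium were exposed to compounds for 16 hr at 37 C in agonist mode. Beta-lactamase reporter read as 460/530 nm FRET ratio after 2 hr substrate loading.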
Chain of Retinoic acid receptor RXR-alpha (Homo sapiens) (P19793 whole entry, looked up): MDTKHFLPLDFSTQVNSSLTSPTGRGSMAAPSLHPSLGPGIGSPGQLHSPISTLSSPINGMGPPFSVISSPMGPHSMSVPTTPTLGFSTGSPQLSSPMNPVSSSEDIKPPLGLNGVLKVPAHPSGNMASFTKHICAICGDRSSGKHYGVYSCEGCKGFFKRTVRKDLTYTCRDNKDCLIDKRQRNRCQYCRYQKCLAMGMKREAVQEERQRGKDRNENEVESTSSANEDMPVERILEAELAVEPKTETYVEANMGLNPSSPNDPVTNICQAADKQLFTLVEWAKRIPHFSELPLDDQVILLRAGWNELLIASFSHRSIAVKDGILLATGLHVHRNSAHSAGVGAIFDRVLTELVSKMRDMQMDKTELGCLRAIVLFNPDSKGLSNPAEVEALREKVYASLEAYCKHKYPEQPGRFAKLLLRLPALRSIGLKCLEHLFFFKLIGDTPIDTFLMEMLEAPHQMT

Test [18] in a line: qHTS assay to identify small molecule antagonists of the estrogen related receptor (ERR) signaling pathway (AID 1224819). The method, boiled down: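 qHTS in ERR cells, 2,000/well, 1536 format. Cpd (DMSO) added after 6 h settle, 18 h 37 C. One-Glo luminescence, 30 min RT.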
The nature of test [19]: qHTS assay to identify small molecule agonists of the estrogen related receptor (ERR) signaling pathway (AID 1224820). The method in brief: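 Quantitative HTS of the LOPAC library used NTP ERR reporter cells treated 18 h at 37 C. Signal is luminescence after One-Glo addition and a 30 min room-temperature incubation.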
The test system of test [20] is estrogen-related receptor alpha (ERRalpha) with PGC-1alpha coactivator, human. Briefly: qHTS assay to identify small molecule antagonists of the estrogen related receptor signaling pathway with the pleiotropic PPARgamma coactivator (PGC) (AID 1224821; calls by dose curve). The method, boiled down: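 Quantitative HTS for antagonism: PGC/ERR cells received compounds after 6 h attachment and were incubated 18 h at 37 C, with luminescence (One-Glo) as the endpoint.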

`COc1cc2c(c(OC)c1OC)-c1ccc(OC)c(=O)cc1[C@@H](NC(C)=O)CC2`: the Potency result in test [1], in [5], in [11] and in test [12] was “inactive” in each case. The result in test [2], in test [3], in test [4], in test [6], in [8] and in test [10] was inactive. The result in test [13] and in test [14] was inactive. Also, the Potency in test [7] is 538 nM (active) and 686 nM (active) and 37.6 nM (active); in [9], 172 nM (active).
For the compound `Cn1cnc2c1c(=O)[nH]c(=O)n2C`, the Potency result in test [1], in test [5], in test [7], in test [9], in [15] and in [11] was “inactive” in each case. Also, the compound was called inactive in test [2], in test [3], in test [4], in test [6], in [8] and in [10]. Moreover, the outcome in test [13] and in test [14] was inactive.
With `C=C(C)OC(C)=O`, the Potency entry in test [1], in [5], in test [7], in test [9], in [15] and in test [11] was “inactive” each time. For the same compound, the call in test [2], in test [3], in test [16], in [6], in test [8] and in [10] was inactive.
Regarding `CCCCOCCOCCOC(C)=O`, the Potency entry in test [1], in test [5], in [7], in test [9], in test [17] and in [15] was “inactive” throughout. The Potency result in test [11] is “inactive”. The call in test [2], in test [3], in [16], in test [8] and in [10] was inactive.
On to `CCCCC/C(C=O)=C\c1ccccc1`, for which the Potency entry in [1], in [5], in test [7], in [9], in [15] and in [11] was “inactive” each time. Further, the call in test [2], in test [3], in [4], in [6], in test [8] and in test [10] was inactive.
For the compound `CCN(CC)CCOC(=O)c1ccc(N)cc1`, the Potency result in [1], in test [5], in test [7], in test [9], in test [17] and in test [15] was “inactive” each time. Also, the Potency entry in test [11] and in test [18] was “inactive” in each case. Also, the result in test [2], in test [3], in [4], in [8], in test [10] and in test [13] was inactive. The result in test [19], in test [20] and in test [14] was inactive.
On to `COc1ccccc1O`, for which the Potency entry in test [1], in [5], in test [7], in test [9] and in test [15] was “inactive” in each case. For the same compound, the call in test [2], in test [3], in [4], in test [6], in [8] and in test [10] was inactive. The compound was classed as inactive in [13] and in [14].
In the case of `COc1cc(C=O)ccc1O`, the Potency result in [1], in test [5], in [7], in [9], in test [15] and in [11] was “inactive” throughout. The compound was called inactive in [2], in [3], in [16], in test [6], in test [8] and in [10].
With `CN(C)Cc1cc(CN(C)C)c(O)c(CN(C)C)c1`, the Potency result in [1], in test [5], in test [7], in test [9], in test [15] and in test [11] was “inactive” throughout. In addition, in [12], the Potency result is “inactive”. Also, the compound was classed as inactive in test [2], in test [3], in test [4], in test [6], in test [8] and in [10].

These data come from PubChem BioAssay (Tox21).
